In the supplement of paper PMC12350171:
Where a name gives a salt, the structure may show the parent alone. Values without a mark were called inactive.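 The calls were made as follows: active = AUC significantly below DMSO controls by Student t-fit with adjusted P under 0.01; inactive = not significantly reduced.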

tested on: Haemophilus parainfluenzae; test: growth AUC normalised to DMSO control (fraction of control); higher = less growth inhibition, active = hit call of the paper; conditions: 20 µM
Method in brief: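 Three biological replicates were carried out, with OD578 read hourly for 24 h. Before inoculation at a starting OD578 of 0.01, pathogens were passaged anaerobically twice; plates were pre-reduced mGAM containing 20 μM compound and 1% DMSO, sealed with breathable membranes, and the Haemophilus parainfluenzae medium carried added hemin and NAD. Area under each growth curve was calculated by the trapezoidal rule up to the exponential-to-stationary transition and normalised to DMSO controls on the same plate.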

Compound	growth AUC normalised to DMSO control
Cc1c(-c2ccccc2)oc2c(C(=O)OCCN3CCCCC3)cccc2c1=O [Flavoxate hydrochloride]	1.2
O=c1cc(-c2ccc(O)c(O)c2)oc2cc(O)cc(O)c12 [Luteolin]	1.02
COc1ccccc1OCC(O)CO (stereo not drawn) [Guaifenesin]	1.04
CC(=O)O[C@]1(C(C)=O)CC[C@H]2[C@@H]3C=C(C)C4=CC(=O)CC[C@@H]4[C@H]3CC[C@@]21C [Nomegestrol acetate]	0.976
O=C(O)COC(=O)Cc1ccccc1Nc1c(Cl)cccc1Cl [Aceclofenac]	1.01
CN1CCN(C(c2ccccc2)c2ccccc2)CC1 [Cyclizine hydrochloride]	0.995
O=C1c2c(O)cccc2Cc2cccc(O)c21 [Anthralin]	1.39
CN[C@@H]1[C@@H](O)[C@@H](O[C@@H]2[C@@H](O)[C@H](O[C@H]3OC(CN)=CC[C@H]3N)[C@@H](N)C[C@H]2N)OC[C@]1(C)O [Sisomicin sulfate]	0.864
CCOC1O[C@H]([C@@H](COCc2ccccc2)OCc2ccccc2)[C@H](OCc2ccccc2)[C@H]1O (stereo partly drawn) [Tribenoside]	0.941
CCn1cc(C(=O)O)c(=O)c2cnc(N3CCCC3)nc21 [Piromidic acid]	1.03
CCC(=O)O[C@]1(C(=O)CCl)[C@@H](C)C[C@H]2[C@@H]3CCC4=CC(=O)C=C[C@]4(C)[C@@]3(F)[C@@H](O)C[C@@]21C [Clobetasol propionate]	1.47
CN(CCOc1ccc(CC2SC(=O)NC2=O)cc1)c1ccccn1 (stereo not drawn) [Rosiglitazone hydrochloride]	1.06
C[C@H]1O[C@@H](O[C@H]2[C@@H](O)C[C@H](O[C@H]3[C@@H](O)C[C@H](O[C@H]4CC[C@@]5(C)[C@H](CC[C@@H]6[C@@H]5C[C@@H](O)[C@]5(C)[C@@H](C7=CC(=O)OC7)CC[C@]65O)C4)O[C@@H]3C)O[C@@H]2C)C[C@H](O)[C@@H]1O [Digoxin]	0.979
CC(CNC1CCCCC1)OC(=O)c1ccccc1 (stereo not drawn) [Hexylcaine hydrochloride]	0.995
Cc1c(Cl)cccc1Nc1ccccc1C(=O)O [Tolfenamic acid]	0.852 (active)
Cn1c(=O)c2c(ncn2CC2OCCO2)n(C)c1=O [Doxofylline]	1.02
CCN(CC)CCNC(=O)c1cc(Cl)c(N)cc1OC [Metoclopramide monohydrochloride]	0.991
CC1(C)O[C@@H]2C[C@H]3[C@@H]4C[C@H](F)C5=CC(=O)CC[C@]5(C)[C@H]4[C@@H](O)C[C@]3(C)[C@]2(C(=O)CO)O1 [Flurandrenolide]	1.03
CCC1=C(C)CN(C(=O)NCCc2ccc(S(=O)(=O)NC(=O)N[C@H]3CC[C@H](C)CC3)cc2)C1=O [Glimepiride]	1.02

Compound	growth AUC normalised to DMSO control
CCC(NC(C)C)C(O)c1ccc(O)c(O)c1 (stereo not drawn) [Isoetharine mesylate salt]	1.01
CCc1oc2ccccc2c1C(=O)c1cc(Br)c(O)c(Br)c1 [Benzbromarone]	0.987
CC(CN(C)C)CN1c2ccccc2CCc2ccccc21 (stereo not drawn) [Trimipramine maleate salt]	1.07
C[C@]12CCC(=O)C=C1CC[C@@H]1[C@@H]2C(=O)C[C@@]2(C)[C@H]1CC[C@]2(O)C(=O)CO [Cortisone]	0.971
CC(C)(C)NC[C@H](O)COc1ccccc1C1CCCC1 [Penbutolol sulfate]	1.02
Cc1cnc(C(=O)NCCc2ccc(S(=O)(=O)NC(=O)NC3CCCCC3)cc2)cn1 [Glipizide]	0.995
C[C@]12CC[C@@H]3c4ccc(O)cc4CC[C@H]3[C@@H]1C[C@@H](O)[C@@H]2O [Estriol]	1.02
CC(CN(C)C)C(C)(O)Cc1ccc(Cl)cc1 (stereo not drawn) [Clobutinol hydrochloride]	0.963
CCN(CC)C(C)CN1c2ccccc2Sc2ccccc21 (stereo not drawn) [Ethopropazine hydrochloride]	0.963
CNNCc1ccc(C(=O)NC(C)C)cc1 [Procarbazine hydrochloride]	0.995
Cc1c(N(C)C)c(=O)n(-c2ccccc2)n1C [Amidopyrine]	1.01
CCN(CC)CCOCCOC(=O)C1(c2ccccc2)CCCC1 [Carbetapentane citrate]	1
CCCCOC(=O)c1ccc(O)cc1 [Butylparaben]	0.97
CC(Oc1ccccc1)C(=O)N[C@@H]1C(=O)N2[C@@H]1SC(C)(C)[C@@H]2C(=O)O (stereo partly drawn) [Phenethicillin potassium salt]	0.59 (active)
O=C1CCc2ccc(OCCCCN3CCN(c4cccc(Cl)c4Cl)CC3)cc2N1 [Aripiprazole]	0.994
C[C@H](CCC(=O)O)[C@H]1CC[C@H]2[C@@H]3[C@@H](O)C[C@@H]4C[C@H](O)CC[C@]4(C)[C@H]3CC[C@]12C [Urosiol]	1.01
CCCCN(CCCC)CCC(O)c1cc2c(Cl)cc(Cl)cc2c2cc(C(F)(F)F)ccc12 (stereo not drawn) [Halofantrine hydrochloride]	1.06
COc1ccc2[nH]cc(CCNC(C)=O)c2c1 [Melatonin]	0.966
CC(=O)OCC(=O)[C@@]12OC(C)(C)O[C@@H]1C[C@H]1[C@@H]3C[C@H](F)C4=CC(=O)C=C[C@]4(C)[C@@]3(F)[C@@H](O)C[C@@]12C [Fluocinonide]	0.999
